# A number with no mark means an inactive call.
# Test system: Ditylenchus dipsaci
# Test: proportion of mobile D. dipsaci (mixed stage) relative to DMSO control (fraction of DMSO control); higher = more viable, less nematicidal, active = 0.86 or less; extreme values may be limits of the assay
# Conditions: 60 µM; 5 days; temperature: 20 °C
# Summary of the method: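 The worms, D. dipsaci raised on pea plants in Gamborg B-5 agar, were recovered through a filter funnel into water. Each well of a 96-well plate then held about 20 of them in distilled water plus pinned compound at 60 µM final (0.6% v/v DMSO), and the sealed plates were shaken at 200 rpm at 20 °C for 5 days. Following addition of 2 µL 1 M NaOH, mobile worms were counted by microscopy, and mobility was expressed against DMSO controls as the average of two biological replicates.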
row,Structure (SMILES),proportion of mobile D. dipsaci
1,Cc1ccc(OCc2nc(-c3ccncc3)no2)cc1C,1
2,Cc1ccc(OCc2nc(-c3ccccn3)no2)cc1C,1
3,Clc1cccc(OCc2nc(-c3ccncc3)no2)c1,1
4,O=C(Nc1ccccc1-c1nc(-c2cccnc2)no1)c1ccc(Cl)cc1,1
5,COc1ccccc1NC(=O)CSc1nnc(-c2ccccc2)o1,1
6,Cc1cc(C)c(OCc2nc(-c3ccncc3)no2)c(C)c1,1
7,Cc1cccc(OC(C)c2nc(-c3ccncc3)no2)c1 (centres undefined),1
8,Cn1c(SCc2nc(-c3ccc(Br)cc3)no2)nnc1-c1ccco1,1
9,Cc1ccccc1OCc1nc(-c2ccc(F)cc2)no1,1
10,COc1nc(C)ccc1-c1noc(-c2ccccc2C)n1,1
11,Fc1cccc(Cl)c1CSc1nnc(-c2ccccc2)o1,1
12,Cc1ccc(OCc2nc(-c3ccc(Cl)cc3)no2)cc1C,1
13,O=C(CSc1nnc(-c2ccco2)o1)Nc1ccc(Br)cc1,1
14,CCc1ccc(NC(=O)CSc2nnc(-c3ccco3)o2)cc1,1
15,COc1nc(C)ccc1-c1noc(-c2ccc(Cl)cc2)n1,1
16,CCSc1nnc(-c2ccc(Cl)cc2Cl)o1,0.739 (active)
17,Clc1ccc(-c2nnc(SCc3ccccc3)o2)c(Cl)c1,1
18,O=C(CSc1nnc(-c2ccc(Cl)cc2)o1)NC1CC2CCC1C2 (centres undefined),1
19,Brc1ccc(OCc2nc(-c3cccs3)no2)cc1,1
20,Cc1ccc(-c2nc(-c3ccc(C(F)(F)F)cc3)no2)cc1,1

row,Structure (SMILES),proportion of mobile D. dipsaci
1,CCOc1ccc(NC(=O)CSc2nnc(-c3ccncc3)o2)cc1,1
2,Cc1cc(OCc2nc(-c3cccnc3)no2)ccc1Cl,1
3,O=C(NCc1cccnc1)c1ccccc1-c1nc(-c2ccccc2Cl)no1,1
4,CC(=O)Nc1ccc(NC(=O)c2ccccc2-c2nc(-c3ccccc3Cl)no2)cc1,1
5,O=C(CSc1nnc(-c2ccc(Cl)cc2)o1)Nc1nccs1,1
6,Fc1ccccc1-c1nc(-c2ccccc2)no1,1
7,Clc1ccc(CSc2nnc(-c3ccccc3Cl)o2)cc1,1
8,c1ccc(-c2noc(COc3ccc4c(c3)CCCC4)n2)cc1,1
9,COc1ccc(C(=O)CSc2nnc(-c3ccccc3)o2)cc1,1
10,Cc1cccc(-c2noc(COc3ccc(C)cc3C)n2)c1,1
11,CCOc1ccc(-c2nc(-c3ccc(C)cc3)no2)cc1,1
12,N#Cc1cccc(CSc2nnc(-c3ccncc3)o2)c1,1
13,O=C(CSc1nnc(-c2ccccc2)o1)Nc1cccc(Br)c1,1
14,CCOc1ccccc1-c1nc(-c2ccc(NC(=O)Cc3ccccc3OC)cc2)no1,1
15,Cc1ccc(-c2noc(COc3ccc(Cl)c(C)c3)n2)cc1,1
16,O=C(Nc1ccccc1-c1nc(-c2ccncc2)no1)c1ccc(Cl)cc1,1
17,CC(Sc1nnc(-c2ccccc2)o1)C(=O)Nc1nccs1 (centres undefined),1
18,COc1ccc(-c2nnc(SCC(=O)Nc3ccc(Br)cc3C(C)C)o2)cc1,1
19,O=C(Nc1ccc(-c2noc(COc3ccccc3)n2)cc1)c1ccc(F)cc1,1

# Source: the supplement of paper PMC11219838
